In the library only some 19% were active in any assay of this set; here they are far more common.
IL1B secr inh: blocks inflammasome-driven IL-1 beta release | THP-1 LPS/ATP IL-1B secretion, AlphaLISA, 16 h; stronger effect = lower value | activity change, % at 57.5 µM | hit rate 4.7% among 360,000 | AID 743279; in the data active = activity change below about -50%; inconclusive = mostly about -30% to -49%
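Secreted IL-1B measured by AlphaLISA bead assay after 16 h compound exposure of THP-1 cells; compounds (final up to 57.5 uM) added 1 h before LPS (250 ng/mL) and ATP (1.25 mM) stimulation; lower signal means less secretion.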
DT40 TDP1 CPT: DT40-hTDP1 cell growth loss with CPT; hit rate 12% among 420,000; Potency, µM (highest dose often 46.2 µM), without a hit: at the highest dose activity change, negative = growth inhibition, actives largely listed as inhibitors; chicken DT40 Tdp1-/-;hTDP1 cells + 20 nM CPT, ATP luminescence, 48 h; AID 686979; note: potency is the fitted concentration of half-maximal effect; nearly all actives have a fitted effect of over 55% in size
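Cell growth measured by CellTiter-Glo luminescence after a minimum 48 h, 37 C compound exposure with 20 nM CPT in Tdp1-knockout DT40 cells stably expressing hTDP1, seeded 400/well; qHTS titration format.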
DT40 TDP1 no CPT: qHTS for Inhibitors of human tyrosyl-DNA phosphodiesterase 1 (TDP1): qHTS in cells in absence of CPT; hit rate 15% among 420,000; AID 686978, 2013; DT40 Tdp1-/- hTDP1 cells, no CPT, ATP luminescence, 48 h; Potency, µM (top dose mostly 46.2 µM), for the others: at the highest dose activity change, negative = growth inhibition, most hits filed as inhibitors; note: potency is the fitted concentration of half-maximal effect; nearly all actives have a fitted effect of over 55% in size
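Cells were dispensed at 400 per well, compounds added by pin tool, plates incubated ≥48 hr at 37 °C, then CellTiter-Glo added for 30 min at room temperature before luminescence reading. Line: DT40 Tdp1-/- complemented with hTDP1; camptothecin omitted.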
HT1080 IDH1KD tx: HT-1080 IDH1 knockdown cell toxicity (counter line); HT-1080 IDH1 knockdown viability, ATP luminescence, 48 h; hit rate 2% among 360,000; AID 686971; Potency, µM (titrated, usually from 46.1 µM), for the others: at the highest dose activity, negative = toxicity, most hits filed as cytotoxic;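 note: potency is the fitted concentration of half-maximal effect; 0% = DMSO wells and -100% = cell-free medium wells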
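Assay cells: HT-1080 with IDH1 knockdown, 750 per well, RPMI/5% FBS. Exposure: 48 h at 37 °C following 2 h pre-incubation. Read: CellTiter-Glo luminescence; fitted concentration-response, curve class assigned.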
HT1080NT lethal: kills 2HG-producing HT-1080-NT fibrosarcoma cells | HT-1080-NT fibrosarcoma viability, CellTiter-Glo ATP luminescence, 48 h | hit rate 1.6% among 360,000 | Potency, µM (doses to about 46.1 µM), for inactives: top-dose activity, negative = less viability, most hits filed as cytotoxic;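 note: NT is the 2HG producing partner of a matched IDH1 knockdown line; potency is the fitted concentration of half-maximal effect; 0% = DMSO-treated cells and -100% = media-only wells without cells; nearly all actives have a fitted effect of over 55% in size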
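Viability of the 2HG-overproducing fibrosarcoma line after 48 hours of compound exposure at 37 degrees C was determined by luminescence with CellTiter-Glo, and concentration-effect curves were then fitted and categorized.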
Active calls of the source: *; ? = inconclusive; / = no result shown; [ ] = remark or other dose. Unless noted, calls come from the whole dose curve; as a rule, active = well fitted curve in the direction sought with a large enough effect; inconclusive = small, poorly fitted or top-dose-only effect, or another doubt; inactive = no such curve, though single readings can be large; an effect the other way counts as inactive or inconclusive. Unless noted, % is set by controls: 0 for no effect and ±100 for the full control effect.

SMILES	IL1B secr inh	DT40 TDP1 CPT	DT40 TDP1 no CPT	HT1080 IDH1KD tx	HT1080NT lethal
COc1cc(NC(=O)c2cccnc2)ccc1NC(=O)c1ccccc1Cl	-65.7*	5.4%	?	0.0%	13.0%
CC(O)(c1cccc(F)c1)c1nc(-c2ccc(Cl)cc2)cs1 (stereo not drawn)	31.1	?	?	?	?
Cc1cc(C)c2oc(=O)cc(CN3CCC(C)CC3)c2c1	-4.7	?	25.9µM*	14.9%	15.3%
CCOc1cc(N2CCOCC2)c(OCC)cc1NC(=O)Cn1cnnn1	-3.7	-13.3%	17.4%	-2.7%	2.1%
Cc1cccc(-c2cc3nc(C)cc(C)n3n2)c1	55.7	0.6%	?	-15.2%	-5.5%
N#Cc1cc(-c2ccccc2)nc(NN)n1	-12.2	?	?	-12.4%	-17.8%
CC(N)c1csc(Nc2cc(Oc3ccccc3)ncn2)n1 (stereo not drawn)	-64.8*	?	0.0411µM*	-22.5%	?
Cc1csc(NC(=O)C(Cc2ccccc2)n2cccc2)n1 (stereo not drawn)	-17.7	29.1µM*	?	-8.7%	-15.8%
CCC1CSC(Nc2ccc(C(=O)/C=C/c3ccc(OC)c(OC)c3)cc2)=N1 (stereo not drawn)	-93.5*	?	13µM*	?	?
CNc1nc(Nc2ccc(Br)cc2)nc(N)c1[N+](=O)[O-]	25.8	-16.5%	?	?	?
Cc1ccc(OC(C)C(=O)N2CCCc3ccccc32)cc1 (stereo not drawn)	-8.3	?	25.9µM*	-17.9%	0.4%[9.24 µM]
Cc1nnc(N2CCC(C(=O)N3CCCCC3)CC2)c2nn(-c3ccc(Cl)cc3)c(C)c12	-28.3	20.6µM*	?	-2.6%	0.7%
CCNC1CCC(Nc2ccnc3cc(Cl)ccc23)CC1 (stereo not drawn)	-97.6*	18.4µM*	9.2µM*	?	-1.1%
O=C(NCc1ccccc1)c1cc(C2CCCCN2C(=O)CCCc2ccccc2)on1 (stereo not drawn)	-14.8	-23.6%	?	20.1%	-6.3%
CC(c1ccon1)N(C)C(=O)c1ccc2nc(Cc3cccc(Cl)c3)oc2c1 (stereo not drawn)	0.0	?	?	-11.2%	-2.8%
CCCS(=O)(=O)NC(=O)C1(C)CCCN(C(=O)c2cc(C)nn2C(C)(C)C)C1 (stereo not drawn)	32.5	8.4%	7.9%	19.6%	-0.1%
CN(C)/C=N/c1ncc(-c2ncc(C(F)(F)F)cc2Cl)cn1	-4.7	7.2%	-8.3%	11.7%	14.6%
Cc1ccc(-c2nc3scc(CCNS(=O)(=O)c4ccc(C)c(C)c4)n3n2)cc1	/	?	20.6µM*	/	/
CCc1ccccc1NC(=O)c1sc(-n2nc(C)c(Cc3ccc4c(c3)OCO4)c2C)nc1C	/	?	18.4µM*	/	/
c1cc(-c2cnc3cccnn23)c2cccnc2c1	-24.9	9.2µM*	?	9.5%	14.3%
O=c1c(CCc2ccccc2)nc2cnc(N3CCOCC3)nc2n1C[C@H]1CCCO1	/	?	13.3%	/	/
Cc1ccc(-n2nnnc2SC(C)C(=O)Nc2ccc(Cl)cn2)cc1 (stereo not drawn)	-57.0*	?	?	-3.5%[9.24 µM]	?
C=CCc1cc(Cl)ccc1OCCn1ccnc1	-14.4	-33.7%	?	-23.6%	-7.1%
CCOC(=O)N1CCN(Cc2ccc3c(c2)CN(C(=O)c2ccc4ncccc4c2)CCO3)CC1	/	-11.0%[9.04 µM]	23.1µM*	/	/
Cn1nc(C(=O)Nc2ccc3c(c2)OCCO3)c2ccccc2c1=O	?	-18.3%	-6.5%	7.5%	-0.7%
SMILES	IL1B secr inh	DT40 TDP1 CPT	DT40 TDP1 no CPT	HT1080 IDH1KD tx	HT1080NT lethal
Cc1cc(Cl)c(S(=O)(=O)Nc2ccc3c(c2)OCCO3)cc1OCC(=O)NC1CCCCC1	-52.9*	?	?	-19.7%	-8.3%
Cn1c(Cc2ccccc2)[n+](C)c2ccccc21	37.2	?	14.6µM*	-16.5%	-10.0%
N#CC(c1ccncc1)(c1ncc(C(F)(F)F)cc1Cl)N1CCOCC1 (stereo not drawn)	-76.8*	-4.4%	?	1.3%	-4.3%
O=C(c1csnn1)N1CCC2(CCCN(c3cccc(-c4ccccc4)c3)C2)CC1	/	12.2%	?	/	/
CCOC(=O)/C=C/C(=O)N1CCN(C(=O)/C=C/C(=O)OCC)CC1	-100.1*	?	20.6µM*	-23.7%	-9.0%
Cc1ccc(C2CC(=O)Nc3c2c(C)nn3-c2nc(C)cc(C)n2)c(C)c1 (stereo not drawn)	/	-14.5%	-24.7%	/	/
NCCNS(=O)(=O)c1cccc2c(Cl)cccc12	/	26.6µM*	26.6µM*	/	/
CC1CCCCN1C(=O)CSc1nnc(-c2ccc(Cl)s2)o1 (stereo not drawn)	-8.2	?	29.1µM*	-0.3%	-2.9%
CCN(CC)c1ccc(NC(=O)CN(C)Cc2cccs2)cc1	-13.3	?	16.4µM*	-1.9%	-8.3%
NC(=O)CC(NC(=O)c1cccc(Br)c1)c1ccc(N2CCC(N3CCCCC3)CC2)c([N+](=O)[O-])c1 (stereo not drawn)	-5.2	-5.9%	-2.1%	12.6%	0.9%
NC(=O)c1ccsc1NC(=O)COC(=O)Cc1c[nH]c2ccccc12	5.6	?	16.4µM*	-4.9%	-2.6%
CCN(CC)c1ccc(NC(=O)c2ccco2)cc1	-12.5	-6.9%	-12.6%	6.1%	18.5%
Cc1ccc(Cl)cc1N1CCN(C(=O)CCSCc2ccccc2F)CC1	/	?	23.1µM*	/	/
Cc1cc(C)c2nc(N3CCC(C(=O)NCc4cccnc4)CC3)sc2c1	12.9	-10.3%	7.2%	-0.5%	0.9%
O=C(COC(=O)CNC(=O)c1ccc(Cl)cc1Cl)NC1CCCCC1	-5.5	9.2%	-2.4%	0.9%	-2.7%
COc1ccc(NC(=O)c2cccc(N3C(=O)NC4CC3(C)Oc3ccccc34)c2)cc1 (stereo not drawn)	-14.5	?	?	-6.3%	-0.4%
CCOC(=O)C1CCN(C(c2cc3c(C)ccc(C)c3[nH]c2=O)c2nnnn2C2CCCCC2)CC1 (stereo not drawn)	13.4	28.2µM*	?	-0.4%	9.2%
C=CC(=O)N1c2ccccc2Sc2ccc(NC(=O)OCC)cc21	-111.7*	?	29.1µM*	?	?
CCn1cc(S(=O)(=O)c2cc(C)cc(C)c2)c(=O)c2cc(F)c(N3CCCCC3)cc21	/	?	20.6µM*	/	/
COc1ccc(S(=O)(=O)N2Cc3ccccc3CC2C(=O)Nc2cccc(C)c2)cc1OC (stereo not drawn)	/	?	9.2µM*	/	/
CC1CN(/C=C/C=O)C(C)CC1OC(=O)c1ccccc1 (stereo not drawn)	-7.5	9.8%	-5.9%	0.0%	12.6%
Cc1ccccc1-c1noc(-c2ccc(NCC3CCCO3)c([N+](=O)[O-])c2)n1 (stereo not drawn)	/	3.26µM*	2.06µM*	/	/
O=Cc1ccsc1B(O)O	/	-3.4%	-0.8%	/	/
COc1ccc(S(=O)(=O)N2CCCN(CC(=O)Nc3ccccc3F)CC2)cc1	-3.9	-27.9%	?	-4.9%	15.3%
COc1ccc2ccccc2c1/C=N\NC(=O)c1cccnc1	13.1	17.1%	-12.8%	-15.2%	-1.9%

Compound activity from PubChem BioAssay.
